The text below walks through data of PubChem BioAssay AID2025 (NMMLSC, 2009).

The campaign covered roughly 330,000 compounds. About 980 (0.3%) were called active.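 How the source made its calls: active means percent response vs DMSO below 50%; inconclusive means fewer than 70 events counted for the yeast strain; inactive means the rest.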 The list comes from a sample in which actives are over-represented; it also holds similar structures and randomly drawn compounds.

This assay in a line: compounds altering RPL19A-GFP fluorescence, TOR branch – cell-based, S. cerevisiae, multiplex flow cytometry, MLPCN, primary screen (AID 2025).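 Further: median channel GFP fluorescence of the barcoded RPL19A-GFP strain; ratio of sample median GFP to plate DMSO average so 100% = DMSO; lower means less RPL19A-GFP as with rapamycin TOR inhibition.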 The settings on record: S. cerevisiae RPL19A-GFP strain, 3 h, at 10 µM, stronger effect = lower value.
As for `O=C(NCc1ccccn1)c1ccc2nc(-c3ccco3)c(-c3ccco3)nc2c1`, the percent response vs DMSO is 99.4% (inactive).

As to `O=C(C1CCCO1)N(c1ccc(F)cc1)C1C=CS(=O)(=O)C1` (centres undefined), the percent response vs DMSO was 97.9% (inactive).

For `COc1ccc(NC(=O)c2cccc(Cl)c2)c[n+]1[O-]`, the percent response vs DMSO was 106% (inactive).

Regarding `Cc1cc(-c2ccc(C)c(S(=O)(=O)Nc3ccc(S(N)(=O)=O)cc3)c2)on1`, the percent response vs DMSO was 99% (inactive).

Regarding `O=C(CSc1ccccn1)Nc1nc2c(ccc3ccccc32)s1`, the percent response vs DMSO is 106% (inactive).

Turning to `O=C(CNC(=O)c1ccc(Cl)cc1Cl)NCC(=O)Nc1ccccc1N1CCOCC1`, the percent response vs DMSO was 100% (inactive).

For `COc1ccc(N(CCC#N)S(=O)(=O)c2ccc(Cl)cc2)cc1`, the percent response vs DMSO is 99.2% (inactive).

As to `CCCc1nn2c(=O)cc(CSCC(=O)Nc3cccc(C)c3)nc2s1`, the percent response vs DMSO was 98% (inactive).

`Cc1c(C)n2c(SCC(=O)NC3CCCC3)nnc2[nH]c1=O`: the percent response vs DMSO is 88% (inactive).

For the molecule `CN1CCN(C2Cc3ccc(Cl)cc3Sc3ccc(F)cc32)CC1` (centres undefined), the percent response vs DMSO was 100% (inactive).

As to `O=C(Cc1c(F)cccc1Cl)Nc1ccc(-n2cnnn2)cc1`, the percent response vs DMSO was 94.7% (inactive).

As to `CSc1cccc(NC(=O)C2CCCN2S(=O)(=O)c2ccc3c(c2)CCC(=O)N3)c1` (centres undefined), the percent response vs DMSO was 100% (inactive).

`Nc1c(-c2ccccc2)nnn1Cc1ccccc1`: the percent response vs DMSO was 93.1% (inactive).

On to `CC(CN1CCOCC1)OC(=O)c1ccc(C(C)(C)C)cc1` (centres undefined), for which the percent response vs DMSO is 105% (inactive).

As for `CCOc1ncccc1C(=O)OCC(=O)N1c2ccccc2CC1C` (centres undefined), the percent response vs DMSO is 95.9% (inactive).

`C=CCNC(=O)C12CC3CC(C1)CC(C(=O)NCC=C)(C3)C2`: the percent response vs DMSO is 98.2% (inactive).

For `CCN(CC)c1ccc(C(=O)N/N=C(\C)c2cccc(OC)c2)cc1`, the percent response vs DMSO is 103% (inactive).

Regarding `CC(=O)C12CC(C)=C(C)CC1CC1C3CCC4=CC(=O)CCC4(C)C3CCC12C` (centres undefined), the percent response vs DMSO is 99.3% (inactive).

As for `COc1ccccc1OCCNCC(O)COc1cccc2[nH]c3ccccc3c12` (centres undefined), the percent response vs DMSO was 103% (inactive).

Turning to `CCOc1ncccc1C(=O)OCc1cn2cc(Cl)ccc2n1`, the percent response vs DMSO was 45.3% [may fluoresce violet] (active).

Consider `O=C1N(c2ccc(Cl)cc2)C(c2ccc(Cl)cc2)N2CCCN12` (centres undefined), for which the percent response vs DMSO was 95.4% (inactive).

Regarding `OCc1nc(CO)n(Cc2ccccc2)n1`, the percent response vs DMSO is 34.3% [may fluoresce violet] (active).

Consider `O=C(CCC(=O)N1CCN(S(=O)(=O)c2ccccc2)CC1)NC1CCCc2ccccc21` (centres undefined), for which the percent response vs DMSO is 101% (inactive).

As for `O=C(O)c1ccc(S(=O)(=O)N2CCOCC2)o1`, the percent response vs DMSO was 47.2% [may fluoresce violet] (active).

In the case of `CC1CCN(C(=O)CN(c2ccc(Oc3ccccc3)cc2)S(C)(=O)=O)CC1`, the percent response vs DMSO is 100% (inactive).

In the case of `Cc1cc(N2CCOCC2)nc2ccc(NC(=S)N3CCN(Cc4ccccc4)CC3)cc12`, the percent response vs DMSO was 105% (inactive).

For the molecule `CC(C)(C)NC(=O)C(c1ccc(Cl)cc1)N(CCO)C(=O)c1snc(C(N)=O)c1N` (centres undefined), the percent response vs DMSO was 99.5% (inactive).

For the molecule `CCCS(=O)(=O)Nc1ccc(-c2cn3c(n2)SCC3)cc1`, the percent response vs DMSO was 40.4% [may fluoresce violet] (active).

`CCS(=O)(=O)Nc1ccc(C2=NN(C(C)=O)C(c3cccs3)C2)cc1` (centres undefined): the percent response vs DMSO was 102% (inactive).

In the case of `COc1ccc(C(=O)Nc2ncc3c(n2)-c2ccccc2CC3)cc1`, the percent response vs DMSO was 97.8% (inactive).

Consider `CC(=O)c1c(C)c[nH]c1C`, for which the percent response vs DMSO was 101% (inactive).

With `Cc1ccc(CNC(=O)CCS(=O)(=O)c2ccc3c(c2)CC(C)N3C(=O)C2CC2)o1` (centres undefined), the percent response vs DMSO was 17.4% [may fluoresce violet] (active).

As for `CN(CC(=O)Nc1ccccc1Cl)C(=O)c1ccccc1SCC(=O)N1CCCC1`, the percent response vs DMSO is 94.7% (inactive).

As to `COc1ccc2[nH]c(=O)c(C3c4cc(OC)c(OC)cc4CCN3C(=O)c3ccco3)cc2c1` (centres undefined), the percent response vs DMSO was 103% (inactive).

`Cc1cc(NC(=O)COc2ccc([N+](=O)[O-])cc2)no1`: the percent response vs DMSO is 105% (inactive).

As for `CCOc1cc(N2CCOCC2)c(OCC)cc1NC(=O)COc1cccc2cccnc12`, the percent response vs DMSO was 38.4% [may fluoresce violet] (active).

Take `Cc1nccn1CC(=O)N/N=C/c1ccc(O)c(O)c1`: the percent response vs DMSO was 103% (inactive).

With `CC(=O)c1ccc(N2CCN(C(=O)CCNC(=O)Cn3ccc4ccccc4c3=O)CC2)cc1`, the percent response vs DMSO was 104% (inactive).

Consider `CC(=O)O[C@]1(C(C)=O)CC[C@H]2[C@@H]3C=C(C)C4=CC(=O)CC[C@]4(C)[C@H]3CC[C@@]21C`, for which the percent response vs DMSO is 33% [may fluoresce violet] (active).

In the case of `CN(c1cccc(NC(=O)Nc2ccc(Cl)cc2)c1)S(C)(=O)=O`, the percent response vs DMSO was 102% (inactive).

`Cc1cc(NC(=O)CSc2nccn2-c2ccc([N+](=O)[O-])cc2)no1`: the percent response vs DMSO is 98.9% (inactive).

`O=C(COc1ccc(-n2cnnn2)cc1)Nc1ccccc1Cl`: the percent response vs DMSO was 33.1% [may fluoresce violet] (active).

For the molecule `CCOC(=O)c1c(CN2CCOCC2)n(-c2ccccc2)c2ccc(O)cc12`, the percent response vs DMSO was 14.2% [may fluoresce violet] (active).

In the case of `CN(CCc1cnn(C)c1)Cc1cn(C)nc1-c1ccccc1F`, the percent response vs DMSO was 96.2% (inactive).

Consider `CC(C)COP(=O)(c1ccc(N(C)C)cc1)C(Nc1ccccc1)c1cccnc1` (centres undefined), for which the percent response vs DMSO is 100% (inactive).

As to `O=C(CNC(=O)c1ccccc1)Oc1ccc([N+](=O)[O-])cc1`, the percent response vs DMSO is 103% (inactive).

For the molecule `O=C(NCc1ccccc1Cl)C1CCN(S(=O)(=O)N2CCOCC2)CC1`, the percent response vs DMSO is 91% (inactive).

Take `CC(=NNC(=O)c1ccc2nc[nH]c2c1)c1ccc(Br)cc1`: the percent response vs DMSO was 103% (inactive).

For `O=C(c1cc2ccccc2o1)N1CCN(c2cccc(C(F)(F)F)c2)CC1`, the percent response vs DMSO was 98.3% (inactive).

Regarding `COCCNC(=O)Nc1ccc2nc(-c3ccco3)c(-c3ccco3)nc2c1`, the percent response vs DMSO was 23.4% [may fluoresce violet] (active).

On to `Cc1ccccc1S(=O)(=O)Cc1ccc(C(=O)NCCN2CCCCC2C)o1` (centres undefined), for which the percent response vs DMSO was 34.3% [may fluoresce violet] (active).

For the molecule `CCOc1ccc(Br)cc1S(=O)(=O)Nc1ccc(C(=O)OC(C)C(=O)N(C)c2ccccc2)cc1` (centres undefined), the percent response vs DMSO is 99.2% (inactive).

As to `CCOc1ccccc1NC(=O)C12CC3CC(C1)CC(c1ccc(C)cc1)(C3)C2`, the percent response vs DMSO was 101% (inactive).

On to `Cc1cccc(N2CCN(C(=O)CN(C)S(=O)(=O)c3ccc4c(c3)CCC(=O)N4)CC2)c1C`, for which the percent response vs DMSO was 99.3% (inactive).
